Active and inactive are the calls of the source. Unless noted, no rule for the calls is given here.
Assays:
[1] = circadian clock period modulators, cell-based, LOPAC library, luminescence reporter (AID 2774); details: circadian reporter cells, at 7 µM, actives lie on both sides;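 also: values are relative to mean of DMSO wells on each plate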
[2] = system: Hepatitis C virus NS3 helicase; assay: HCV NS3 helicase inhibitors, primary screen, biochemical, fluorescence polarization, LOPAC1280 library (AID 687035; in the data active = inhibition above about 37%); details: Purified HCV NS3 helicase, Cy5-dT15 ssDNA binding fluorescence polarization; stronger effect = higher value; concentration not given here
[3] = Cy5 fluorescence quenching or enhancement artefacts, artefact control for HCV NS3 helicase inhibitor project, biochemical, LOPAC1280 (AID 687037); details: Cy5-DNA-NS3h complex fluorescence interference counterscreen
[4] = sensitizers of A549 cells to miR-34 induction, primary screen, imaging, A549 dox-inducible miR-34, nuclei and caspase counts (AID 1347080;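 active = compounds whose cell count with miR-34 switched on is under 0.7 times the count with it off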); details: A549 miR-34 inducible, Hoechst nuclei count, 48 h
[5] = phospholipid biosynthesis inhibitors in animal cells, primary screen, cell-based, LOPAC library, screen 4 (AID 1347384); details: phospholipid biosynthesis inhibition screen, at 10 µM
[6] = viability rescue of complex I mutant cybrids, primary screen, cell-based, galactose medium, ATP luminescence (AID 1645843;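 active = z-score of at least 1.8 in each of two replicates, scored against plate mean and spread of sample wells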;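 also: positive z means more ATP and so rescue of galactose-driven cybrid death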); details: complex I mutant cybrid cells, 72 h, stronger effect = higher value
[7] = stronger effect = lower value, cell number ratio, induced over uninduced
[8] = measured here: relative caspase fold change +Dox/-Dox
[9] = measured here: total cells with miR-34 induction, stronger effect = lower value
[10] = measured here: total cells without miR-34 induction

Row | SMILES | period change [1] | inhibition [2] | fluorescence ratio (interference) [3] | fold change [4, 7] | fold change [4, 8] | cell count [4, 9] | cell count [4, 10] | outcome [5] | z-score [6]
1 | O=C(O)CCC(C(=O)O)N1C(=O)c2ccccc2C1=O (stereo unspecified) | -0.075 h (inactive) | -4% (inactive) | 1 (inactive) | 1.05 (inactive) | 0.915 | 10300 | 9760 | inactive | 0.255 (inactive)
2 | COC(=O)C(C)(N)Cc1ccc(O)cc1 (stereo unspecified) | -0.015 h (inactive) | -3% (inactive) | 1 (inactive) | 1.04 (inactive) | 1.45 | 10900 | 10400 | inactive | 0.39 (inactive)
3 | COC(=O)C(N)Cc1ccc(Cl)cc1 (stereo unspecified) | -0.02 h (inactive) | 1% (inactive) | 1 (inactive) | 0.984 (inactive) | 1.85 | 9580 | 9740 | inactive | 0.46 (inactive)
4 | Nc1ncnc2c1ncn2[C@@H]1O[C@H](COP(=O)(O)OP(=O)(O)OP(=O)(O)OP(=O)(O)OC[C@@H]2O[C@H](n3cnc4c(N)ncnc43)C(O)[C@@H]2O)[C@H](O)C1O (stereo partly specified) | 0.05 h (inactive) | 3% (inactive) | 1 (inactive) | 0.899 (inactive) | 1.4 | 8750 | 9730 | inactive | 4.53 (active)
5 | Nc1ncnc2c1nc(Sc1ccc(Cl)cc1)n2C1OC2COP(=O)(O)O[C@@H]2[C@@H]1O (stereo partly specified) | -0.015 h (inactive) | -8% (inactive) | 0.9 (inactive) | 1.01 (inactive) | 1.25 | 10500 | 10500 | inactive | 1.15 (inactive)
6 | COc1ccc(NC(=O)/C=C/c2ccc(Cl)cc2)cc1 | -0.055 h (inactive) | -2% (inactive) | 1 (inactive) | 1.13 (inactive) | 0.89 | 7420 | 6550 | inactive | 0.42 (inactive)
7 | N[C@@H](CCC(=O)N[C@H](CSN=O)C(=O)NCC(=O)O)C(=O)O | 0.1 h (inactive) | -3% (inactive) | 1 (inactive) | 1.04 (inactive) | 1.18 | 10800 | 10400 | inactive | 0.335 (inactive)
8 | N.N.O=C(O)C1(C(=O)O)CCC1.[Pt+2] | 0.07 h (inactive) | -3% (inactive) | 1 (inactive) | 1.04 (inactive) | 1.42 | 6330 | 6070 | inactive | -0.53 (inactive)
9 | CC(C)COC(=O)OCN1C(=O)CN(CCN2CC(=O)N(COC(=O)OCC(C)C)C(=O)C2)CC1=O | -0.045 h (inactive) | 1% (inactive) | 1 (inactive) | 0.995 (inactive) | 1.59 | 8180 | 8220 | inactive | 0.435 (inactive)
10 | CC(=O)N[C@H](C(=O)O)C(C)(C)SN=O | 0.185 h (inactive) | -4% (inactive) | 1 (inactive) | 1.07 (inactive) | 1.19 | 11100 | 10400 | inactive | -0.22 (inactive)
11 | O=c1[nH]c(=O)c2nc3ccccc3nc2[nH]1 | -0.07 h (inactive) | -1% (inactive) | 1 (inactive) | 1.04 (inactive) | 1.29 | 8690 | 8380 | inactive | 0.695 (inactive)
12 | O=c1cc(O)cc(/C=C/c2ccc(O)c(O)c2)o1 | -0.02 h (inactive) | -1% (inactive) | 1 (inactive) | 1.09 (inactive) | 1.07 | 9040 | 8270 | inactive | -0.475 (inactive)
13 | C=C/C(C)=C/[C@@]1(C)SC(=O)C(C)=C1O | -0.02 h (inactive) | -4% (inactive) | 1 (inactive) | 1.05 (inactive) | 1.19 | 10800 | 10300 | inactive | 0.66 (inactive)
14 | COc1cc(/C=C(\C#N)C(=O)c2ccc(O)c(O)c2)cc(I)c1O | 0.035 h (inactive) | 37% (active) | 0.9 (inactive) | 0.957 (inactive) | 1.26 | 9980 | 10400 | inactive | 0.8 (inactive)
15 | N[C@H](C(=O)O)[C@H](O)C(=O)O | -0.095 h (inactive) | -1% (inactive) | 1 (inactive) | 0.956 (inactive) | 1.57 | 9780 | 10200 | inactive | 0.175 (inactive)
16 | N=C(N)c1ccccc1 | -0.055 h (inactive) | -2% (inactive) | 1 (inactive) | 1.03 (inactive) | 1.99 | 10800 | 10500 | inactive | 0.605 (inactive)
17 | O=C(O)[C@H]1NCCC[C@H]1C(=O)O | 0.06 h (inactive) | -2% (inactive) | 1 (inactive) | 1.06 (inactive) | 2.09 | 10400 | 9820 | inactive | 0.52 (inactive)
18 | CCCCCCCCCCCCCCSCC(=O)O | -0.08 h (inactive) | -2% (inactive) | 1 (inactive) | 0.985 (inactive) | 1.37 | 9840 | 9990 | inactive | -0.24 (inactive)
19 | OC[C@H]1O[C@@H](n2cnc3cncnc32)[C@H](O)[C@@H]1O | 0.1 h (inactive) | -4% (inactive) | 1 (inactive) | 1.03 (inactive) | 1.29 | 10800 | 10600 | inactive | -0.28 (inactive)

— PubChem BioAssay
